From PubChem BioAssay (NCI) come the findings set out here.

The panel holds about 83,000 compounds, 20% with a hit somewhere; the sample as a whole holds those more often.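 How to read the values: 0–100, growth inhibition (40 = 60% inhibited); 0, no net growth; -100 to 0, cell death (-40 = 40% of starting cells died; -100 = all dead).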 Values without a mark were called inactive. Active and inactive are the calls of the source. The calls were made as follows: active = growth percent below 10; inactive = the rest.

Among the test systems are BT-549 breast; SW-620 colon; MCF7 breast; HCT-116 colon; HCC-2998 colon; KM12 colon; MDA-MB-435 melanoma.
What all share (test): NCI-60 one-dose screen, 48 h (100 = growth as untreated, 0 = no growth, -100 = all killed)
Common to all, as to details: 10 µM unless noted

With `Cc1ccc(S(=O)(=O)Nc2cccc(Cn3c(=O)[nH]c4ccc(Oc5ncccn5)cc4c3=O)c2)cc1`, the growth with BT-549 breast was 65.2%; with SW-620 colon, 64.8%; in the assay with MCF7 breast, 32.5%; in the assay with HCT-116 colon it was 59%; in the assay with HCC-2998 colon, 81.3%; with KM12 colon, 39.6%.

As for `COc1cc2cn3c4ccc(O)cc4[nH]c(=O)c3c2cc1OC`, the growth in the assay on MDA-MB-435 melanoma was 9.28% (active); in the assay on SW-620 colon it was 16.8%; in the assay on MCF7 breast, -77.9% (active); in the assay with HCT-116 colon, -100% (active); in the assay with HCC-2998 colon, 13.1%; in the assay with KM12 colon it was -2.22% (active).

With `O=C1CSC(c2ccccc2Cl)N1c1nnc(-c2ccncc2)o1` (centres undefined), the growth with BT-549 breast was 116%; in the assay on MDA-MB-435 melanoma, 99.6%; with SW-620 colon it was 99.6%; in the assay on HCT-116 colon it was 85.5%; with HCC-2998 colon, 97.9%; in the assay on KM12 colon it was 105%.

Take `CN1CCN(Cc2ccc(NC(=O)c3cncc(C#Cc4c(N)ncc5ccc(F)cc45)c3)cc2C(F)(F)F)CC1`: the growth is 36.7% with BT-549 breast; -80.1% (active) in the assay with MDA-MB-435 melanoma; -43.2% (active) in the assay with SW-620 colon; 6.26% (active) with MCF7 breast; 4.69% (active) in the assay on HCT-116 colon; 42.2% in the assay on HCC-2998 colon. Besides, in the assay with KM12 colon, the growth was -24.9% (active).

For `CCOC(=O)c1ccc2n1CCCc1cnc(NC(C)=O)nc1-2`, the growth is 104% in the assay with BT-549 breast; 102% with MDA-MB-435 melanoma; 106% in the assay with SW-620 colon; 101% with MCF7 breast; 107% with HCT-116 colon; 122% in the assay on HCC-2998 colon. Also, the growth in the assay on KM12 colon was 109%.

Take `CC1=C[C@@H]2c3c(c(O)c(O)c4oc5cc(O)cc(O)c5c(=O)c34)[C@@H](c3cc(O)c(O)c4oc5cc(O)cc(O)c5c(=O)c34)[C@@H]2C(C)(C)C1`: the growth in the assay with BT-549 breast is 12.1%; in the assay on MDA-MB-435 melanoma, -42.1% (active); in the assay with SW-620 colon it was -50.9% (active); in the assay with MCF7 breast it was -44.8% (active); with HCT-116 colon, -78.8% (active); with HCC-2998 colon, -34.5% (active). The growth with KM12 colon is -55.2% (active).

On to `C#CCCCCCCC[C@@H]1OC(=O)[C@H]([C@@H](C)CC)NC(=O)[C@@H]([C@@H](C)CC)NC(=O)CC(=O)[C@@H]1C`, for which the growth was 104% in the assay on BT-549 breast; 107% with MDA-MB-435 melanoma; 101% with SW-620 colon; 99% with MCF7 breast; 94.8% with HCT-116 colon; 109% in the assay on HCC-2998 colon. The growth in the assay with KM12 colon was 105%.

For the molecule `O=C(Nc1cccc(Cn2c(=O)[nH]c3ccc(Oc4ncccn4)cc3c2=O)c1)c1ccc(Cl)cc1`, the growth with BT-549 breast was 41.6%; with MDA-MB-435 melanoma, 43%; with SW-620 colon it was 71.5%; in the assay with MCF7 breast, 28%; in the assay on HCT-116 colon, 39.2%; in the assay with HCC-2998 colon, 81.7%. Besides, in the assay with KM12 colon, the growth is 15.3%.

On to `COC(=O)c1ccc2[nH]c(O)c(C(=Nc3ccc(N(C)C(=O)CN4CCN(C)CC4)cc3)c3ccc(OC)cc3)c2c1`, for which the growth in the assay with BT-549 breast was 22.5%; in the assay on MDA-MB-435 melanoma it was 29.6%; with SW-620 colon it was 4.33% (active); in the assay on MCF7 breast it was 23.9%; with HCT-116 colon, 3.03% (active); in the assay on HCC-2998 colon it was 30.8%. The growth in the assay on KM12 colon was 13.1%.

For the molecule `CCOC(=O)c1c2c(cn1Cc1ccccc1)-c1oncc1CC2`, the growth in the assay with BT-549 breast is 94.5%; in the assay with MDA-MB-435 melanoma, 111%; in the assay on SW-620 colon, 103%; in the assay on MCF7 breast, 98.8%; in the assay on HCT-116 colon it was 90.5%; in the assay with HCC-2998 colon, 111%. The growth in the assay on KM12 colon was 104%.

As to `Cc1ncc(C(=O)Nc2ccc(CN3CCN(C)CC3)c(C(F)(F)F)c2)cc1C#Cc1c(N)ncc2ccc(F)cc12`, the growth was 23.6% in the assay with BT-549 breast; -72.1% (active) in the assay with SW-620 colon; -72.6% (active) with MCF7 breast; -72% (active) in the assay with HCT-116 colon; 39.1% with HCC-2998 colon; -80.7% (active) in the assay with KM12 colon.

As for `CCN(CC)CCCNc1c2ccc(Cl)cc2nc2ccc(OC)cc12`, the growth in the assay with BT-549 breast is -20.4% (active); with MDA-MB-435 melanoma it was -90.5% (active); in the assay on SW-620 colon it was 3.44% (active); in the assay with MCF7 breast, -16.4% (active); in the assay on HCT-116 colon it was -4.77% (active); in the assay with HCC-2998 colon, -68.1% (active). Besides, the growth in the assay on KM12 colon was 0.483% (active).

`COC(=O)c1ccc2[nH]c(O)c(C(=Nc3ccc(N(C)C(=O)CN4CCN(C)CC4)cc3)c3ccc(C)cc3)c2c1`: the growth with BT-549 breast is -39.5% (active); with MDA-MB-435 melanoma, 10.3%; in the assay on SW-620 colon it was -26.5% (active); in the assay with MCF7 breast it was -67.8% (active); in the assay with HCT-116 colon, -66.1% (active); with HCC-2998 colon, 9.34% (active). For the same molecule, in the assay with KM12 colon, the growth was -17.3% (active).

Regarding `COC(=O)/C=C/c1cc(O)c2oc(-c3ccc(O)c(O)c3)c(C(=O)OC)c2c1`, the growth in the assay with BT-549 breast is 46.6%; in the assay with MDA-MB-435 melanoma it was -37.1% (active); in the assay on SW-620 colon it was 14.8%; in the assay on MCF7 breast, 9.36% (active); in the assay on HCT-116 colon, 24.5%; in the assay on HCC-2998 colon it was 47.2%. The growth in the assay with KM12 colon was 13.8%.

Take `CC(=O)Nc1ccc(C(=O)/C=C/c2ccc(N(C)C)cc2)cc1`: the growth with BT-549 breast was 101%; in the assay on SW-620 colon it was 110%; in the assay on MCF7 breast, 78.3%; with HCT-116 colon, 102%; with HCC-2998 colon, 102%; in the assay on KM12 colon, 97.7%.

Turning to `Cc1ccc(S(=O)(=O)NC(CCC(=O)Nc2ccccc2)C(=O)Nc2ccccc2)cc1` (centres undefined), the growth in the assay with BT-549 breast is -14.9% (active); in the assay on MDA-MB-435 melanoma it was -1.32% (active); with SW-620 colon, 11.1%; in the assay on MCF7 breast, -8.66% (active); in the assay with HCT-116 colon, -49.5% (active); in the assay on HCC-2998 colon, 0.86% (active). The growth with KM12 colon was 0.4% (active).

On to `Clc1ccc(N/N=C(\c2ccccc2)c2ccccn2)nc1`, for which the growth with BT-549 breast is 16.7%; in the assay with MDA-MB-435 melanoma, 26.6%; in the assay on SW-620 colon, 27.2%; in the assay on MCF7 breast, 3.62% (active); with HCT-116 colon, 2.71% (active); with HCC-2998 colon, 35.9%. Also, the growth with KM12 colon was 21.7%.
